Results filed as inconclusive are left out. The source made the active and inactive calls. How the source made its calls, unless noted: active means hit-call score of the fitted dose curve at least 0.9, where 1 is the maximum; inconclusive means response in the unintended direction; inactive means score below 0.9.
Key:
[1] = ATG_TCF_b_cat_CIS: Attagene CIS-FACTORIAL HepG2 Assay for human T-Cell-Factor with beta-catenin (TCF/b-cat) (AID 2282965; active means hit-call score of the fitted dose curve at least 0.9, where 1 is the maximum; inactive means score below 0.9); details: HepG2 TCF/beta-catenin cis-reporter transcription, actives raise or lower the signal
Outline: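 Cells of the HepG2 line carry transiently transfected reporter units whose promoters respond to endogenous factors. Twenty-four hours post-dosing, reporter mRNA induction is measured by fluorescent RT-PCR and capillary electrophoresis, with DMSO as baseline.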

[2] = ATG_TAL_CIS: Attagene CIS-FACTORIAL HepG2 Assay for human TAL Basal Promoter (AID 2282966; active means hit-call score of the fitted dose curve at least 0.9, where 1 is the maximum; inactive means score below 0.9;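 further: background control endpoint measuring basal TAL promoter reporter mRNA not a specific factor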); details: HepG2 Attagene cis-factorial TAL promoter reporter; actives raise or lower the signal
Outline: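 RT-PCR plus capillary electrophoresis quantifies reporter mRNA induction in transiently transfected HepG2 cells after 24 h chemical treatment. DMSO serves as negative control and baseline for bidirectional fitting.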

[3] = ATG_TGFb_CIS: Attagene CIS-FACTORIAL HepG2 Assay for human Transforming Growth Factor (TGF) (AID 2282967; active means hit-call score of the fitted dose curve at least 0.9, where 1 is the maximum; inactive means score below 0.9); details: HepG2 Attagene CIS TGFb reporter, mRNA transcription; actives raise or lower the signal
Outline: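 Transient MRTU transfection of HepG2 (FuGene 6). Dose 24 h. TriZol RNA, oligo(dT) RT, PCR, 6-FAM primer extension, HpaI cut, CE. Bidirectional fit, DMSO = baseline.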

[4] = ATG_VDRE_CIS: Attagene CIS-FACTORIAL HepG2 Assay for human Vitamin D Receptor Element (VDRE) (AID 2282968; active means hit-call score of the fitted dose curve at least 0.9, where 1 is the maximum; inactive means score below 0.9); details: HepG2 VDRE cis-reporter transcription, actives raise or lower the signal
Outline: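 Cell-based multiplexed reporter format in human liver HepG2 cells, 24 h post-dose. Fluorescence from capillary electrophoresis of reporter cDNA gives the signal, with DMSO as negative control and baseline.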

[5] = molecular target: Estrogen receptor (Homo sapiens) (UniProt P03372); assay: ATG_ERa_TRANS: Attagene TRANS-FACTORIAL HepG2 Assay for human Estrogen Receptor alpha (ERa) (AID 2282970); details: HepG2 Attagene TRANS ERa GAL4 reporter, mRNA
Outline: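 Cells: HepG2, transiently transfected. Construct: GAL4-UAS reporter units regulated by exogenous NR-Gal4 chimeras. Time: 24 h. Detection: reporter mRNA by RT-PCR, capillary electrophoresis, fluorescence. Baseline: DMSO, upward fitting.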

[6] = molecular target: X-box-binding protein 1 (Homo sapiens) (UniProt P17861); assay: ATG_Xbp1_CIS: Attagene CIS-FACTORIAL HepG2 Assay for human X-box Binding Protein 1 (XBP1) (AID 2282972; active means hit-call score of the fitted dose curve at least 0.9, where 1 is the maximum; inactive means score below 0.9); details: HepG2 XBP1 cis-element reporter, Attagene multiplex; actives raise or lower the signal
Outline: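 Fluorescence-labelled cDNA fragments from reporter transcripts, separated by capillary electrophoresis, give the signal. Source: HepG2 cells transfected with promoter-driven reporter units, harvested 24 h post-dose. DMSO served as reference for bidirectional curve fitting.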

[7] = ATG_M_19_TRANS: Attagene TRANS-FACTORIAL HepG2 Assay for M19 Transcription Factor (Internal Marker) (AID 2282974); details: HepG2 Attagene TRANS-FACTORIAL M19 internal marker reporter
Outline: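 HepG2 cells transiently transfected with multiple GAL4-UAS reporter transcription units were exposed to chemicals for 24 h. Reporter mRNA was read by RT-PCR, 6-FAM primer extension, HpaI digestion and capillary electrophoresis; gain of signal fitted relative to DMSO.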

[8] = ATG_GAL4_TRANS: Attagene TRANS-FACTORIAL HepG2 Assay for GAL4 (Internal Marker) (AID 2282976); details: HepG2 Attagene TRANS GAL4 internal marker reporter
Outline: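 In transfected human HepG2 liver cells dosed 24 h, GAL4 reporter mRNA serves as a baseline marker. Detection by RT-PCR with fluorescent capillary electrophoresis, activity fitted upward relative to DMSO.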

[9] = molecular target: Bile acid receptor (Homo sapiens) (UniProt Q96RI1); assay: ATG_FXR_TRANS: Attagene TRANS-FACTORIAL HepG2 Assay for Farnesoid X Receptor (FXR) (AID 2282979); details: HepG2 Attagene TRANS FXR-GAL4 reporter transcription;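 further: hits raise reporter mRNA above DMSO so AC50 marks FXR activation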
Outline: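 Reporter transcripts from transfected HepG2 cells were measured 24 h after dosing, using RT-PCR with capillary electrophoresis of 6-FAM-labelled fragments. The read-out reflects activity of exogenous FXR-Gal4 chimera on GAL4-UAS units, with induction relative to DMSO.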

[10] = molecular target: Oxysterols receptor LXR-alpha (Homo sapiens) (UniProt Q13133); assay: ATG_LXRa_TRANS: Attagene TRANS-FACTORIAL HepG2 Assay for human Liver X Receptor alpha (LXRa) (AID 2282980); details: HepG2 Attagene TRANS reporter, LXRa transactivation
Outline: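 Chemical-induced reporter mRNA measured by RT-PCR with fluorescent labelling and capillary electrophoresis after 24 h dosing of transiently transfected HepG2 cells expressing exogenous NR-Gal4 chimeras; increases scored against DMSO baseline.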

[11] = molecular target: Oxysterols receptor LXR-beta (Homo sapiens) (UniProt P55055); assay: ATG_LXRb_TRANS: Attagene TRANS-FACTORIAL HepG2 Assay for human Liver X Receptor beta (LXRb) (AID 2282981); details: HepG2 Attagene TRANS GAL4-LXRb reporter, mRNA
Outline: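 Gain-of-signal mRNA reporter endpoint, DMSO as negative control. Transiently transfected HepG2 cells carrying the NR-Gal4 chimera and GAL4-UAS reporter units were treated 24 h; transcripts quantified by RT-PCR and capillary electrophoresis fluorescence.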

[12] = molecular target: Hepatocyte nuclear factor 4-alpha (Homo sapiens) (UniProt P41235); assay: ATG_HNF4a_TRANS: Attagene TRANS-FACTORIAL HepG2 Assay for human Hepatocyte Nuclear Factor 4 alpha (HNF4a) (AID 2282982); details: HepG2 HNF4a transactivation reporter, mRNA readout
Outline: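 Gain-of-signal mRNA induction, relative to DMSO vehicle, was read after 24 h compound treatment of HepG2 cells bearing transfected GAL4-UAS reporters. Detection used RT-PCR, 6-FAM primer extension and capillary electrophoresis.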

[13] = ATG_M_06_TRANS: Attagene TRANS-FACTORIAL HepG2 Assay for M06 Transcription Factor (Internal Marker) (AID 2282983); details: HepG2 Attagene TRANS M06 internal marker reporter
Outline: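 Cells: HepG2, transient multi-reporter transfection. Exposure: 24 h. Detection: RT-PCR, 6-FAM labelling, HpaI digestion (2 h, 37 °C), capillary electrophoresis. Baseline: DMSO.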

[14] = ATG_M_32_TRANS: Attagene TRANS-FACTORIAL HepG2 Assay for M32 Transcription Factor (Internal Marker) (AID 2282984); details: HepG2 Attagene TRANS M32 internal marker reporter;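 further: transcript level of a background control reporter unit measured by RT-PCR and capillary electrophoresis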
Outline: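 Capillary electrophoresis of 6-FAM-labelled reporter fragments gives the signal; data fitted for gain over DMSO negative control. Source: HepG2 cells bearing transient multiple reporter transcription units, 24 h exposure.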

[15] = molecular target: Nuclear receptor subfamily 4 group A member 2 (Homo sapiens) (UniProt P43354); assay: ATG_NURR1_TRANS: Attagene TRANS-FACTORIAL HepG2 Assay for human Nuclear Receptor Related Protein 1 (NURR1) (AID 2282985); details: HepG2 Attagene TRANS reporter, mRNA readout
Outline: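 HepG2 / transient MRTU transfection / 24 h compound exposure / RT-PCR + CE fluorescence of reporter mRNA / gain-of-signal vs DMSO.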

[16] = molecular target: Transcriptional activator Myb (Homo sapiens) (UniProt P10242); assay: ATG_Myb_CIS: Attagene CIS-FACTORIAL HepG2 Assay for human Myeloblastosis (Myb) Proto-Oncogene Transcription Factor (AID 2282986; active means hit-call score of the fitted dose curve at least 0.9, where 1 is the maximum; inactive means score below 0.9); details: HepG2 Attagene CIS-FACTORIAL Myb reporter transcription; actives raise or lower the signal
Outline: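 HepG2 cells were transiently transfected with cis-regulated multiple reporter transcription units reflecting endogenous Myb activity, then exposed to compound for 24 hours. Reporter mRNA was measured by RT-PCR with capillary electrophoresis; bidirectional fitting versus DMSO baseline.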

[17] = molecular target: Glucocorticoid receptor (Homo sapiens) (UniProt P04150); assay: ATG_GR_TRANS: Attagene TRANS-FACTORIAL HepG2 Assay for human Glucocorticoid Receptor (GR) (AID 2282978); details: HepG2 Attagene TRANS GR reporter, mRNA transcription;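 further: activators score as hits since higher reporter transcript over DMSO is fitted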
Outline: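 HepG2 cells transiently transfected with multiplexed reporter units in which chimeric NR-GAL4 proteins drive GAL4-UAS reporters; 24 h compound exposure. Reporter mRNA measured by RT-PCR, 6-FAM labelling, HpaI digestion and capillary electrophoresis; gain-of-signal fitted versus DMSO.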

[18] = molecular target: Steroid hormone receptor ERR1 (Homo sapiens) (UniProt P11474); assay: ATG_ERRa_TRANS: Attagene TRANS-FACTORIAL HepG2 Assay for human Estrogen-Related Receptor alpha (ERRa) (AID 2282971); details: HepG2 Attagene TRANS reporter, ERRa transactivation
Outline: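 Reporter transcripts from ERRa-Gal4 chimera activity measured in transiently transfected human HepG2 cells 24 hours after dosing, using RT-PCR with 6-FAM primer extension, HpaI digestion and capillary electrophoresis; DMSO is baseline.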

[19] = molecular target: Estrogen-related receptor gamma (Homo sapiens) (UniProt P62508); assay: ATG_ERRg_TRANS: Attagene TRANS-FACTORIAL HepG2 Assay for human Estrogen-Related Receptor gamma (ERRg) (AID 2282977); details: HepG2 Attagene TRANS reporter, ERRg transactivation;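 further: hits increase reporter signal over DMSO so potencies reflect activators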
Outline: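 HepG2 cells transiently transfected with multiplexed GAL4-UAS reporter units and chimeric NR-Gal4 constructs were exposed to test chemicals for 24 h. Reporter mRNA was measured by RT-PCR, 6-FAM primer extension, HpaI digestion and capillary electrophoresis; gain-of-signal versus DMSO.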

Measured: AC50

X-box-binding protein 1 (Homo sapiens), sequence (P17861 whole entry, looked up, the tested form may be a part): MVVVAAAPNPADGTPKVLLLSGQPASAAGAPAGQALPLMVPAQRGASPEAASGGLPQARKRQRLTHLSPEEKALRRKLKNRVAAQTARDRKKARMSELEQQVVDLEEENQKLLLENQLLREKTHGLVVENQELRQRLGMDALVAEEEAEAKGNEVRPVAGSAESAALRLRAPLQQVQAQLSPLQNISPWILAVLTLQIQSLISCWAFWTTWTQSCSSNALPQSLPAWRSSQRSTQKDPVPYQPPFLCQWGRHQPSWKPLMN
Bile acid receptor (Homo sapiens), sequence (Q96RI1 whole entry, looked up, the tested form may be a part): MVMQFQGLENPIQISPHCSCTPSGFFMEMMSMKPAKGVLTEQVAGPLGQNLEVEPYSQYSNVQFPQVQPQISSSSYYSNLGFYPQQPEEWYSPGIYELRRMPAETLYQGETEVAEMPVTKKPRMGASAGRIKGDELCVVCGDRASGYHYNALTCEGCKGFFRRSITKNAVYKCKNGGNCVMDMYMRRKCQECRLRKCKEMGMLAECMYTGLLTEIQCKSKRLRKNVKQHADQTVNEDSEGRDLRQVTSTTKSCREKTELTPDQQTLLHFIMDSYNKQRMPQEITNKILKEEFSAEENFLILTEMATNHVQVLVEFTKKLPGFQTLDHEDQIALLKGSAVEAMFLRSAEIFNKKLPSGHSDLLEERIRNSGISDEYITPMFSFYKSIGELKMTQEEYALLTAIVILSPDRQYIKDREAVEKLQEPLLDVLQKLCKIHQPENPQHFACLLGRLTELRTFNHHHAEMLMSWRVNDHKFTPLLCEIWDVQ
Oxysterols receptor LXR-alpha (Homo sapiens), sequence (Q13133 whole entry, looked up, the tested form may be a part): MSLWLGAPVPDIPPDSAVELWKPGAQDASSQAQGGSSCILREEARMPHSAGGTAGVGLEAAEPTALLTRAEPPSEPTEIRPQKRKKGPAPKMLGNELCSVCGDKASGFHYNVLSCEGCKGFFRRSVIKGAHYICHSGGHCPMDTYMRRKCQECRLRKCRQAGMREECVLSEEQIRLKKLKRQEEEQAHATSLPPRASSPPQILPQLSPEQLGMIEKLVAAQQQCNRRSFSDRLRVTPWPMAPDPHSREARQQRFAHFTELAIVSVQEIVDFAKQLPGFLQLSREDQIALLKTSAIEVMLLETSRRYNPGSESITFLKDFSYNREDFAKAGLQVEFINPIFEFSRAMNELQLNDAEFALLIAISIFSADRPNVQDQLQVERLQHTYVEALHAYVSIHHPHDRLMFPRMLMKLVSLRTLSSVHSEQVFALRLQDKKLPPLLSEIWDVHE
Transcriptional activator Myb (Homo sapiens), sequence (P10242 whole entry, looked up): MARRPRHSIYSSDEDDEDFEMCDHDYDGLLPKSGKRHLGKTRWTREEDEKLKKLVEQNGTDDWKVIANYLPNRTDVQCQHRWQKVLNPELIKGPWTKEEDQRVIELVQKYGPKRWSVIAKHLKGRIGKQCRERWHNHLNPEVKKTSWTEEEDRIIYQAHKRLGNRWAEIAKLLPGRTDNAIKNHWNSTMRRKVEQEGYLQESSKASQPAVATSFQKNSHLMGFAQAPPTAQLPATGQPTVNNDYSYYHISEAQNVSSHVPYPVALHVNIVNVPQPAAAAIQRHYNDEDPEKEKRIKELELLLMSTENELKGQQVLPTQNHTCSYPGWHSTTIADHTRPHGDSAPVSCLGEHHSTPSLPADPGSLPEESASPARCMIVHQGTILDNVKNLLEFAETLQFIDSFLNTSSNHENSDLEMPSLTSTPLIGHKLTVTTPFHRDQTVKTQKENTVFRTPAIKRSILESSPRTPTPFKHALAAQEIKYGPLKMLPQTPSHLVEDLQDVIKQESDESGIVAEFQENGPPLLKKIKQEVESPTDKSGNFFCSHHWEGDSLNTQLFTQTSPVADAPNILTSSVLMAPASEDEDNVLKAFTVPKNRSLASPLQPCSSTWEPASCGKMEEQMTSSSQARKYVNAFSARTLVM
Glucocorticoid receptor (Homo sapiens), sequence (P04150 whole entry, looked up, the tested form may be a part): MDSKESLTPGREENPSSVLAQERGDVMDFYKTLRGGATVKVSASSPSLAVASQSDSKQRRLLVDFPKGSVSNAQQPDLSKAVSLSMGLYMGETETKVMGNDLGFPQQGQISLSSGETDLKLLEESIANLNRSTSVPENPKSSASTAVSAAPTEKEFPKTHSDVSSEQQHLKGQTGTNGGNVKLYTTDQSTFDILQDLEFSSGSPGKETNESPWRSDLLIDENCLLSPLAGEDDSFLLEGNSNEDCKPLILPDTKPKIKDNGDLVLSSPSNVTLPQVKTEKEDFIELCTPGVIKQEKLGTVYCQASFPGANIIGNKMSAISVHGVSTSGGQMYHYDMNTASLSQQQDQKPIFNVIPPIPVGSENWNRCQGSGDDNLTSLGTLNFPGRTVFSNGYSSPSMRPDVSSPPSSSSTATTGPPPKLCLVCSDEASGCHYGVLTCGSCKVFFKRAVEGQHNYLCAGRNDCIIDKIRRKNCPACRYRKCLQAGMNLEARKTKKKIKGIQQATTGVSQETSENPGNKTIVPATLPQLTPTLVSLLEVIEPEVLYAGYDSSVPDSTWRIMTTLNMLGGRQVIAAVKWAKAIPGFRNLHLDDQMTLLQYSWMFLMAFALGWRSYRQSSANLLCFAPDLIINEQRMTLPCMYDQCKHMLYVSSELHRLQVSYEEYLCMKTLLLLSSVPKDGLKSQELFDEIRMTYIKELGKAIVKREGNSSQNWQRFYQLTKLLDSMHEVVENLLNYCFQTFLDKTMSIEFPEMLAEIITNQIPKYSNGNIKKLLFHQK
Nuclear receptor subfamily 4 group A member 2 (Homo sapiens), sequence (P43354 whole entry, looked up): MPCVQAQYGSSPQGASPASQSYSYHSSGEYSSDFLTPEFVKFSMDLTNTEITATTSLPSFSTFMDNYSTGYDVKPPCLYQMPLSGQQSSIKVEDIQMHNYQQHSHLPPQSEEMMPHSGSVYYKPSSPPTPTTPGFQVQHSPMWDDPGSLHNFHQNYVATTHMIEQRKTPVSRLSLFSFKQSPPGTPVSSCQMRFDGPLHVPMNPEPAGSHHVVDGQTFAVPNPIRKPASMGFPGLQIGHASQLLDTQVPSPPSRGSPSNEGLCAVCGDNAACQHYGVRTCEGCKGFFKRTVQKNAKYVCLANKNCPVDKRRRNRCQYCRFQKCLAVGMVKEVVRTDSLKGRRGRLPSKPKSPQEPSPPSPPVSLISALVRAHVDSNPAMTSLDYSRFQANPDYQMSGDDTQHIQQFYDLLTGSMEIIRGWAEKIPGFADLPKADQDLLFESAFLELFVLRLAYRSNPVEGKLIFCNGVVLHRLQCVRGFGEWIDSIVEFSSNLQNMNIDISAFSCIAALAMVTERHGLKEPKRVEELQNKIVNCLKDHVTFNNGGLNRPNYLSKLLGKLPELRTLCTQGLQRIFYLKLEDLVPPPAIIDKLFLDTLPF
Oxysterols receptor LXR-beta (Homo sapiens), sequence (P55055 whole entry, looked up, the tested form may be a part): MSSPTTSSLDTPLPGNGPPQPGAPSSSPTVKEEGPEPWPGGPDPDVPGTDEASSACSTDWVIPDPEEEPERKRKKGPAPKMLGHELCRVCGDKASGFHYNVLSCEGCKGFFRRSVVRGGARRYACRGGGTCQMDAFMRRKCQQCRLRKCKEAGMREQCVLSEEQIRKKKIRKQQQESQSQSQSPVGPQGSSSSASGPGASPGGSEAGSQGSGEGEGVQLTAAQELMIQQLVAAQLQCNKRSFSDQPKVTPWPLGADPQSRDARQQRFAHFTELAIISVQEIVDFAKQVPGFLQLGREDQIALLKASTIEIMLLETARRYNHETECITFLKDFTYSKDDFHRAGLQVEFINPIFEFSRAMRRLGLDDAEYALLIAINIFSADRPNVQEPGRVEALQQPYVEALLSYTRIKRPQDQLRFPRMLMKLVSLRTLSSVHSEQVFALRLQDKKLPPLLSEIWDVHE
Estrogen receptor (Homo sapiens), sequence (P03372 whole entry, looked up, the tested form may be a part): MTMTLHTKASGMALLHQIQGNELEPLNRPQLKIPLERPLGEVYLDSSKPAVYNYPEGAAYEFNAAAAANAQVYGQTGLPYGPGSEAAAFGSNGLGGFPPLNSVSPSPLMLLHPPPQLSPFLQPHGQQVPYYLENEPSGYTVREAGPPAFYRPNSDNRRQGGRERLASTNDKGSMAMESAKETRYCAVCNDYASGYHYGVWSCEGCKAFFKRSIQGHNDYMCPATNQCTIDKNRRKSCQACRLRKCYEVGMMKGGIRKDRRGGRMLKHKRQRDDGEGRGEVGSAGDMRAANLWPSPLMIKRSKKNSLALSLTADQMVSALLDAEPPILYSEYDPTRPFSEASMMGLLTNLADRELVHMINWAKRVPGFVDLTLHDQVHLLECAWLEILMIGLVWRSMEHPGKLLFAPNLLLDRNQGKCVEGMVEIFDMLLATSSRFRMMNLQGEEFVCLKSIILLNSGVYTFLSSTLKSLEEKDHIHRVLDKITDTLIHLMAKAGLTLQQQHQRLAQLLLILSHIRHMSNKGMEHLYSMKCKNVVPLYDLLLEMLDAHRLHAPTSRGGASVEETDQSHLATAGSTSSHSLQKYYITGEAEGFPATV
Hepatocyte nuclear factor 4-alpha (Homo sapiens), sequence (P41235 whole entry, looked up, the tested form may be a part): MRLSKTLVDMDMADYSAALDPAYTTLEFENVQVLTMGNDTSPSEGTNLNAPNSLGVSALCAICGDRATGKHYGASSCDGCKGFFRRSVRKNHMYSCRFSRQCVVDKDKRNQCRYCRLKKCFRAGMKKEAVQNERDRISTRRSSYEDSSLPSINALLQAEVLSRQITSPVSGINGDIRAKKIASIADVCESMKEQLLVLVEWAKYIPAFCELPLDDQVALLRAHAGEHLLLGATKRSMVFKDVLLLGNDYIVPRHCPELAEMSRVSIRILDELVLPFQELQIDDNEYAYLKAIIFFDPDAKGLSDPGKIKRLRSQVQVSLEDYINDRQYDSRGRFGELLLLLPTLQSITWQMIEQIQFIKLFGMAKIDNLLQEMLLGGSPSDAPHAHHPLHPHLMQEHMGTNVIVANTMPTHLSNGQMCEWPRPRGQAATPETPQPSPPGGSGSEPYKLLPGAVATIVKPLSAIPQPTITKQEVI

C=C(C)C(=O)OCC(F)(F)C(F)(F)C(F)(F)C(F)F
inactive: [1] | [2] | [3] | [4] | [5] | [6] | [7] | [8] | [9] | [10] | [11] | [12] | [13] | [14] | [15] | [16]

CCCCCCCCCCCCCC[P+](CCCC)(CCCC)CCCC
inactive: [1] | [2] | [3] | [5] | [7] | [8] | [9] | [10] | [11] | [13] | [14] | [16]
active: [4] 0.897 µM | [6] 0.834 µM

COC(F)(C(F)F)C(F)(F)F (stereo not given)
inactive: [1] | [2] | [3] | [4] | [5] | [6] | [8] | [17] | [15] | [16]

O=C(O)CCC(F)(F)C(F)(F)C(F)(F)C(F)(F)C(F)(F)C(F)(F)C(F)(F)F
active: [1] 150 µM
inactive: [2] | [3] | [4] | [5] | [6] | [7] | [9] | [10] | [14] | [15] | [16]

O=C(F)C1(F)C(F)(F)C(F)(F)C(F)(F)C(F)(F)C1(F)F
inactive: [1] | [2] | [3] | [4] | [5] | [6] | [7] | [9] | [10] | [11] | [14] | [15] | [16]

CC(C)OC=O
inactive: [1] | [2] | [3] | [4] | [6] | [7] | [8] | [17] | [13] | [15] | [16]

CCCCCCCC/C=C\CCCCCCCC(=O)OCC(O)CO (stereo not given)
inactive: [1] | [2] | [3] | [4] | [18] | [6] | [8] | [19] | [17] | [9] | [13] | [14] | [15] | [16]

OCC(F)(F)C(F)(F)C(F)(F)C(F)(F)C(F)(F)C(F)(F)CO
inactive: [1] | [2] | [3] | [4] | [6] | [7] | [9] | [10] | [11] | [14] | [15] | [16]
active: [5] 0.0538 µM

NC(=O)C(F)(F)C(F)(F)C(F)(F)C(F)(F)C(N)=O
inactive: [1] | [2] | [3] | [4] | [5] | [6] | [7] | [8] | [12] | [16]

CCCCCCCCCc1ccc(OCCO)cc1
active: [1] 21.5 µM | [16] 17.6 µM
inactive: [2] | [3] | [4] | [5] | [6] | [7] | [9] | [13]

CCN(CC)c1ccc(C=O)c(O)c1
active: [4] 32.5 µM
inactive: [1] | [2] | [3] | [5] | [6] | [8] | [9] | [10] | [14] | [15] | [16]
